{"source": "PubChem BioAssay (NCATS)", "note": "Inconclusive results are not listed. A call without a number means that no potency is given here. Activity calls are given as the source filed them. Calls follow the shape of the dose curve; as a rule, active = well fitted activation curve with a large enough effect; inconclusive = small, poorly fitted or top-dose-only effect; inactive = flat fitted curve, though single readings scatter. Peptide text beside a SMILES is read from it. * marks the point of attachment. Hexanoyl = CCCCCC(=O)*", "data": [{"test": "qHTS for Activators of p53 Stress Response Pathway screened against the NCATS CANVASS Library (AID 1347388); also: potency is read from the fitted curve at half-maximal effect", "settings": "p53RE-bla HCT-116, beta-lactamase reporter, 16 h; series mostly up to 46.1 µM", "text": "Natural products and their derivatives continue to be wellsprings of nascent therapeutic potential. However, many laboratories have limited resources for biological evaluation, leaving their previously isolated or synthesized compounds largely or completely untested. To address this issue, the Canvass library of natural products was assembled (https://tripod.nih.gov/canvass), in collaboration with academic and industry researchers, for quantitative high-throughput screening (qHTS) across a diverse set of cell-based and biochemical assays. The pure (>85% purity by liquid chromatography/mass spectrometry [LC/MS]) Canvass library of 346 natural products were submitted by 45 academic laboratories and companies around the world. We collected pure natural products to circumvent deconvolution and structure elucidation due to time and resource limitations. The library was formatted into 1536-well plates and evaluated in 50 qHTS (in an 11-pnt concentration series) bioassays with broad scope of disease-relevant mechanisms. The resulting data set from 50 different assays was then systematically analyzed to identify overall trends and specific natural products with interesting biological activities. Reported herein are the results of each individual qHTS and their corresponding assay protocol. This assay measures compound activation of the p53 signaling pathway in cells using a beta-lactamase reporter gene. The p53RE-bla HCT-116 cell line (Invitrogen) contains a stably integrated beta-lactamase reporter gene under control of the p53 response elements. The activation of the report gene under culture conditions can be detected by fluorescence intensity. National Center for Advancing Translational Sciences (NCATS), Rockville, MD National Institute of Health (NIH), Bethesda, Maryland\np53-screen protocol: 1. In black-clear bottom 1536-well plate, 5 uL of p53RE-bla HCT-116 cell suspension was dispensed using a Multidrop Combi (Thermo Fisher Scientific) at a final concentration of 4000 cells / well. 2. The assay plates were incubated for 5 hours at 37C, 5% CO2. 3. […] of compounds (in DMSO; columns 5-48), vehicle control DMSO, and positive control were pin transferred into the assay plates using the Kalypsis pin tool (Wako USA) equipped with a 1536-well pin heads. This yields a final CANVASS compound concentration of 0.4 nM - […]. 4. The assay plates were incubated for 16 hours at 37C, 5% CO2. 5. After incubation, 1 uL of CCF4 dye was added per well using the BioRAPTR dispenser 6. The plates were incubated for 2 hours at room temperature. 7. The fluorescence readout was obtained using the EnVision microplate reader (PerkinElmer) equipped with a 405 nm excitation and 460 nm and 530 nm emission filters. The ratio of 460 nm / 530 nm readout was calculated and used for data analysis. 8. To access cellular viability and compound toxicity, 4 uL of CellTiter-Glo was added to the wells using the BioRAPTR dispenser. 9. The assay plates were further incubated for 30 minutes at room temperature. 10. Luminescence signal was obtained using the ViewLux plate reader (PerkinElmer) using the clear emission filter and 1x binning, 2 second exposure settings.", "values": [{"smiles": "COc1cc2c(cc1OC)[C@@H](c1ccc3c(c1)OCO3)C(C)C(C)C2=O", "note": "(stereo not given in full)", "Potency": "inactive"}, {"smiles": "C/C(=C\\[C@@H](C)CC/C=C/CC/C=C/C(=O)O)[C@H](O)[C@H](C)C(=O)CCCC1CC(=O)NC(=O)C1", "Potency": "inactive"}, {"smiles": "COc1cc([C@@H]2c3cc4c(cc3C[C@@]3(O[C@@H]5O[C@H](CO)[C@@H](O)[C@H](O)[C@H]5O)COC(=O)[C@H]23)OCO4)cc(OC)c1OC", "Potency": "inactive"}, {"smiles": "COC(=O)c1cccc2oc(-c3cccc4oc(-c5c(C)cccc5O)nc34)nc12", "Potency": "inactive"}, {"smiles": "C/C(=C\\[C@H](C)C(=O)C[C@H](O)CC1CC(=O)NC(=O)C1)[C@@H]1OC(=O)CCCC/C=C/C[C@@H](O)[C@@H]1C", "Potency": "inactive"}, {"smiles": "COc1ccc(-c2oc3cc(OC)cc(OC)c3c(=O)c2O)cc1", "Potency": "inactive"}, {"smiles": "CCCCCC(=O)N[C@@H](CC(C)C)C(=O)N[C@H](C=O)CCC(=O)O", "note": "(Hexanoyl-Leu-Glu-aldehyde)", "Potency": "inactive"}, {"smiles": "O=C1CC(c2ccc(O)cc2)Oc2cc(O)cc(O)c21", "note": "(stereo not given)", "Potency": "inactive"}, {"smiles": "C[C@H]1CCC2(OC1)O[C@H]1C[C@H]3[C@@H]4CC(=O)[C@]5(O)C[C@H](O)CC[C@@]5(C)[C@H]4CC[C@@]3(C)[C@H]1[C@H]2C", "note": "(stereo not given in full)", "Potency": "23.4 µM (active)"}, {"smiles": "CC[C@H](O)CCCCC[C@@H]1NC(=O)[C@H]2CCCCN2C(=O)[C@H]([C@H](C)CC)NC(=O)[C@H](Cc2cn(OC)c3ccccc23)NC1=O", "Potency": "inactive"}, {"smiles": "O=Cc1ccc2n1C[C@]1(OC2)O[C@H](CO)[C@@H](O)[C@@H]1O", "Potency": "inactive"}, {"smiles": "COc1cc2c(cc1OC)[C@@H](c1ccc3c(c1)OCO3)C(C)[C@@H](C)C2=O", "note": "(stereo not given in full)", "Potency": "inactive"}, {"smiles": "CN1CC[C@]23c4ccccc4N[C@H]1[C@]21CCN(C)[C@H]3Nc2ccccc21", "Potency": "inactive"}, {"smiles": "C[C@]12CCC[C@](C)(C(=O)O)[C@@H]1CC[C@@]1(C)c3cocc3CC[C@H]21", "Potency": "inactive"}, {"smiles": "CN1CCc2cc3c(c4c2C1(C)C(=O)c1cc(O)ccc1-4)OCO3", "note": "(stereo not given)", "Potency": "inactive"}, {"smiles": "C/C(=C\\[C@@H](C)CC/C=C/CC/C=C/C(=O)O)[C@@H](O)[C@H](C)C(=O)CCCC1CC(=O)NC(=O)C1", "Potency": "inactive"}, {"smiles": "C=C[C@@](C)(O)CC[C@@H]1[C@@]2(C)CCCC(C)(C)[C@@H]2CC[C@@]1(C)O", "Potency": "inactive"}, {"smiles": "CC(C)=CCC[C@]1(C)[C@H]2CC(=O)[C@@]3(CO3)[C@@H]1C2", "Potency": "inactive"}, {"smiles": "CC[C@H]1[C@H](C)[C@H](c2cc(OC)c(OC)cc2OC)[C@@H](C)[C@H](c2cc(OC)c(OC)cc2OC)[C@@]12C=C(OC)C(=O)C=C2OC", "Potency": "inactive"}, {"smiles": "COC(=O)[C@@]1(C)CCC[C@]2(C)c3cc(OC)ccc3CC[C@@H]12", "Potency": "inactive"}, {"smiles": "O=C1CC(c2ccc(O)cc2)Oc2cc(O)ccc21", "note": "(stereo not given)", "Potency": "inactive"}, {"smiles": "[C-]#[N+][C@@]12C(=O)[C@@H]3[C@@H](O[C@@]4(C(=O)N(C)c5cccc1c54)C3(C)C)C(=O)[C@@]2(C)C=C", "Potency": "inactive"}, {"smiles": "C[C@]12CC[C@]3(C1)[C@H](CC2=O)C[C@@H](OC(=O)c1ccccc1)[C@H]1[C@](C)(C(=O)O)CCC[C@@]13C", "Potency": "inactive"}, {"smiles": "CC(=O)c1c(C)cc2c(c1O)C(=O)c1c(O)cc(O)cc1C2=O", "Potency": "inactive"}, {"smiles": "CCCc1c2c([nH]c(=O)c1C)C(=O)c1[nH]c(=O)c(C)c(CCC)c1C2=O", "Potency": "inactive"}, {"smiles": "CC(=O)O[C@H]1c2ccccc2-c2c3c(cc4c2[C@@H]1N(C(C)=O)CC4)OCO3", "Potency": "inactive"}, {"smiles": "C[C@@]12CCC[C@@](C)(C(=O)O)[C@H]1C[C@@H](O)[C@@]13C[C@@H](CC[C@@H]21)[C@](C)(O)C3", "Potency": "inactive"}, {"smiles": "CO[C@H]1/C=C/CCCCC(=O)O[C@@H](/C(C)=C/[C@H](C)C(=O)C[C@H](O)CC2CC(=O)NC(=O)C2)[C@@H](C)C1", "Potency": "inactive"}, {"smiles": "C=C1C[C@H]2O[C@@H]3[C@@H]4[C@H](CC[C@@](C)(O)[C@@H]42)[C@H](C)COC3(C)[C@@H](OC(=O)CCCCCCC)C[C@H]1O", "note": "(stereo not given in full)", "Potency": "inactive"}, {"smiles": "COC(=O)C1=C[C@]23C[C@@H](C)CC[C@@H]2[C@@]2(C)CC[C@@H](C(C)C)[C@@](O)(O3)[C@@H]12", "Potency": "inactive"}, {"smiles": "CC1=C(C)C(=O)OC(C(C)C2(O)CCC3C4C5OC5C5(O)CC=CC(=O)C5(C)C4CCC32C)C1", "note": "(stereo not given)", "Potency": "inactive"}, {"smiles": "Cc1cc(C)c(O)c(C(=O)CC2CC(=O)NC(=O)C2)c1", "Potency": "inactive"}, {"smiles": "C[C@H](CCC(O)C(C)(O)CO)[C@@]1(O)CC[C@@]2(C)C3=C(CC[C@@]21C)[C@@]1(C)CCC(OC(=O)CCC(=O)O)C(C)(C)[C@@H]1CC3", "note": "(stereo not given in full)", "Potency": "inactive"}, {"smiles": "O=c1cc(-c2ccc(O)c(O)c2)oc2cc(O[C@@H]3O[C@H](CO)[C@@H](O)[C@H](O)[C@H]3O)cc(O)c12", "Potency": "inactive"}, {"smiles": "COc1ccc([C@@H]2CC(=O)c3c(cc(O)c(C/C=C(\\C)CCC=C(C)C)c3O)O2)cc1", "activation": "21.1% [at 9.19 µM] (inactive)"}, {"smiles": "CC(C)=CCC[C@]12c3cc4c(cc3CC[C@@]1(C)[C@H](C)CC[C@@H]2O)[nH]c1ccccc14", "Potency": "inactive"}, {"smiles": "CCC(=O)N[C@@H](C[C@H](C)C(Cl)(Cl)Cl)C(=O)N1C(=O)C=C(OC)[C@@H]1CC(C)C", "Potency": "inactive"}, {"smiles": "CN1CC[C@@]2([C@@]34CCN(C)[C@@H]3Nc3ccccc34)c3ccccc3N[C@@H]12", "Potency": "inactive"}, {"smiles": "O=c1cc(-c2ccc(O)cc2)oc2cc(O)c([C@@H]3OC(CO)[C@H](O)[C@@H](O)[C@H]3O)c(O)c12", "note": "(stereo not given in full)", "Potency": "inactive"}, {"smiles": "CC(C)[C@]12CC[C@@]3(C)[C@H](C)CC[C@H](O)[C@@]3(CC1)c1cc3c(cc12)[nH]c1ccccc13", "Potency": "inactive"}]}]}
